These results are taken from PubChem BioAssay (NCATS).

SMILES strings stand for the structures. Records with an inconclusive call do not appear. Unmarked numbers belong to inactive results. Activity calls are given as the source filed them. Calls come from the whole dose curve; as a rule, active = well fitted cell-killing curve with a large enough effect; inconclusive = small, poorly fitted or top-dose-only effect; inactive = no such curve, though single readings can be large or run the other way.
% is set by controls: 0 for no effect and ±100 for the full control effect.

The nature of this experiment: qHTS of pediatric cancer cell lines to identify multiple opportunities for drug repurposing: Primary screen for Rh30 cells (AID 1347107). Note: nearly all actives have a fitted effect of over 75% in size. Conditions: Rh30 rhabdomyosarcoma viability, CellTiter-Glo luminescence, 48 h; series mostly up to 46 µM; activity change, negative = cytotoxic: at the top concentration. The source says:
Drug repurposing or repositioning has been offered as a strategy for drug development in oncology programs. This approach has special potential for childhood cancers and other rare or orphan diseases, where the expected return on new drug development has been a disincentive to pharmaceuticals.
In this project we exploit the poly-pharmacology of drugs to discover new indications via phenotypic screening of a panel of 19 well-characterized cell lines derived from solid tumors seen in children and adolescents. The goal is to identify approved drugs with previously unrecognized anticancer properties that has the potential to reveal new mechanisms and biological processes involved in carcinogenesis or drug resistance. We employed a titration-based paradigm (quantitative high-throughput screening or qHTS), where all compounds were tested at multiple concentrations for their effect on cell viability. Concentration-response curves (CRCs) were derived directly from the primary screen, and both potency and efficacy values were used to identify compounds with robust bioactivity profiles. We screened the NIH Chemical Genomics Center (NCGC) Pharmaceutical Collection (NPC) and Mechanism Interrogation Plate (MIPE) small molecule collections of approved and investigational compounds against these cell lines; and measured metabolically active cells after 48 hours of compound treatment as a proxy for cell viability.
Assay Submitter: Nathalia J. Martinez, National Center for Advancing Translational Sciences, National Institutes of Health, Rockville, MD, USA; email: natalia.martinez@nih.gov
[1] Shen, M et al. Quantitative high-throughput phenotypic screening of pediatric cancer cell lines identifies multiple opportunities for drug repurposing. Oncotarget 2017 Dec 19;9(4):4758-4772. PMID 29435139.
The cells were obtained from University of North Carolina (UNC), Pediatric Preclinical Testing Program (PPT), and Coriell Institute (CI).
qHTS cell viability assay:
Cells were assayed in growth media at a density of 500-1,000 cells/well. Five microliters of cells were dispensed into 1,536-well, white, solid-bottom, TC-treated plates (Greiner Bio One) using a multidrop dispenser and incubated at 37 degrees C, 5% CO2, under a humidified atmosphere for 5 hours. Twenty-three nanoliters of compounds and controls (neutral control DMSO or positive control bortezomib at final concentration of 2.3 µM) were subsequently transferred by Kalypsys pintool. For primary screens, the MIPE collection was tested at 11-point dilutions (final concentrations range from 0.78 nM to 46 µM) and the NPC collection at 8-point dilutions (final concentrations range from 0.59 nM to 46 µM). Compounds tested in follow-up screens were assayed at 11-point dilutions. Cells were incubated for 48 hours, followed by addition of 3 µL of CellTiter-Glo (Promega). After a 15 min incubation at room temperature, samples were analyzed for luminescence intensity using a ViewLux High-throughput CCD imager equipped with clear filters.
For orientation: In qHTS, concentration-response curves come from the screen itself.
Consider `NC(=O)NO`, for which the result was inactive.

As to `CC1(CN2CCC(n3c(=O)[nH]c4ccccc43)CC2)OCc2ccccc2-n2cccc21` (stereo not given), the compound was called inactive. Still for that read-out and setting: then `NC(=O)OCC(COC(N)=O)c1ccccc1`, with “inactive”; and `Cn1c(=O)c2[nH]cnc2n(C)c1=O`, with “inactive”.

Take `CC12CC3CC(C)(C1)CC(N)(C3)C2`: the “activity change, negative = cytotoxic” value was 16.4%. For `CC#C[C@]1(O)CC[C@H]2[C@@H]3CCC4=CC(=O)CCC4=C3[C@@H](c3ccc(N(C)C)cc3)C[C@@]21C`, the “activity change, negative = cytotoxic” value is 9.13%.

For `CN1CCN(CCCN2c3ccccc3Sc3ccc(Cl)cc32)CC1`, the outcome was inactive. `CN(C)CCOC(c1ccccc1)c1ccccc1`: the “activity change, negative = cytotoxic” value was 25%.

Take `CC1COc2c(N3CCN(C)CC3)c(F)cc3c(=O)c(C(=O)O)cn1c23` (stereo not given): the “activity change, negative = cytotoxic” value was 27.3%. `NC(CO)C(=O)NNCc1ccc(O)c(O)c1O` (stereo not given): the call was inactive. Same read-out and setting: with `CN1C(C(=O)Nc2ccccn2)=C(O)c2ccccc2S1(=O)=O` the entry was “inactive”.

Consider `C[C@@H]1CC(=O)NN=C1c1ccc(NN=C(C#N)C#N)cc1`, for which the “activity change, negative = cytotoxic” value is -13.3%.

As for `CN(C)CCCN1c2ccccc2CCc2ccc(Cl)cc21`, the “activity change, negative = cytotoxic” value is 13.9%.

In the case of `CC(COc1ccccc1)N(CCCl)Cc1ccccc1` (stereo not given), the outcome was inactive. On to `COc1cc2nc(N3CCN(C(=O)c4ccco4)CC3)nc(N)c2cc1OC`, for which the “activity change, negative = cytotoxic” value was 19.7% [at 16.1 µM].

For the compound `CN(C)c1nc(N(C)C)nc(N(C)C)n1`, the outcome was inactive. Turning to `CN1CCC(=C2c3ccccc3C=Cc3ccccc32)CC1`, the “activity change, negative = cytotoxic” value was 10.1%.

Turning to `NCCS(=O)(=O)O`, the result was inactive. As for `CN1CCN(C2=Nc3cc(Cl)ccc3Nc3ccccc32)CC1`, the call was inactive.

In the case of `CC[N+](CC)(CC)CCOc1cccc(OCC[N+](CC)(CC)CC)c1OCC[N+](CC)(CC)CC`, the compound was classed as inactive. On to `Clc1ccccc1C(c1ccccc1)(c1ccccc1)n1ccnc1`, for which the “activity change, negative = cytotoxic” value was 8.56%.

`CN1CCC(=C2c3ccccc3CC(=O)c3sccc32)CC1`: the “activity change, negative = cytotoxic” value was 12.2%. As to `O=c1[nH]cc(F)c(=O)[nH]1`, the outcome was inactive. The same measure, in the same setting: then `CCN1CCCC1CNC(=O)c1cc(S(=O)(=O)CC)c(N)cc1OC` (stereo not given), with “inactive”; and `COc1cc2nc(N(C)CCCNC(=O)C3CCCO3)nc(N)c2cc1OC` (stereo not given), with “inactive”.

With `C[C@](N)(Cc1ccc(O)c(O)c1)C(=O)O`, the “activity change, negative = cytotoxic” value is 20.4%. As for `Nc1nc2c(ncn2COC(CO)CO)c(=O)[nH]1`, the outcome was inactive. For `O=c1c(-c2ccc(O)cc2)coc2cc(O)cc(O)c12`, the call was inactive. The same measure, in the same setting: then `CCOC(=O)c1ncn2c1CN(C)C(=O)c1cc(F)ccc1-2`, with “inactive”; and `Clc1ccc2c(c1)C(N1CCNCC1)=Nc1ccccc1O2`, with “inactive”; and `Cn1c(=O)c2c(ncn2C)n(C)c1=O`, with “inactive”. Same read-out and setting: with `Nc1c2c(nc3ccccc13)CCCC2` the entry was “inactive”. For the compound `O=C(CCCN1CCC(O)(c2ccc(Cl)cc2)CC1)c1ccc(F)cc1`, the outcome was inactive.

For the compound `Fc1ccc([C@@H]2CCNC[C@H]2COc2ccc3c(c2)OCO3)cc1`, the result was inactive.

For `C[C@H]1c2cccc(O)c2C(O)=C2C(=O)[C@]3(O)C(O)=C(C(N)=O)C(=O)[C@@H](N(C)C)[C@@H]3[C@@H](O)[C@@H]21`, the compound was called inactive.

With `CCC1(C)CC(=O)NC1=O` (stereo not given), the outcome was inactive. `CC(C)(Oc1ccc(C2CC2(Cl)Cl)cc1)C(=O)O` (stereo not given): the “activity change, negative = cytotoxic” value was 24.1%.

As for `CC(CCc1ccc(O)cc1)NCCc1ccc(O)c(O)c1` (stereo not given), the “activity change, negative = cytotoxic” value was 13.1%. As to `O=c1c(O)c(-c2ccc(O)c(O)c2)oc2cc(O)cc(O)c12`, the “activity change, negative = cytotoxic” value is -5.62%. On to `O=C(c1ccc(F)cc1)C1CCN(CCn2c(=O)[nH]c3ccccc3c2=O)CC1`, for which the compound was called inactive.
